Pol eta inh – DNA polymerase eta (human) inhibition. Q9Y253. recombinant Pol eta, fluorescent DNA replication assay. Potency, µM (doses to about 114 µM), most hits filed as inhibitors. 390,000 tested, 1.2% active
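Pol eta at 10 nM preincubated with compounds 15 min at room temperature; reaction started with fluorescent substrate (50 nM final) and read kinetically at 0 and 10 min.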
POLI inh – inhibitors of human DNA polymerase iota | 390,000 tested, 1% active | Pol iota fluorescent replication assay, 10 min | Potency, µM (titrated, usually from 115 µM), usual class: inhibitors
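Pol iota at 10 nM preincubated 15 min with compounds at room temperature; reaction started with fluorescent substrate, 50 nM final. Fluorescence read kinetically at 0 and 10 min; buffer-only wells as negative control.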
POLK inh – inhibitors of human DNA polymerase kappa | AID 588579 | 400,000 tested, 0.53% active | purified Pol kappa, fluorescent DNA synthesis assay, 10 min | Potency, µM (series often up to 107 µM), most hits filed as inhibitors
Target sequence (Q9UBT6 whole entry, looked up): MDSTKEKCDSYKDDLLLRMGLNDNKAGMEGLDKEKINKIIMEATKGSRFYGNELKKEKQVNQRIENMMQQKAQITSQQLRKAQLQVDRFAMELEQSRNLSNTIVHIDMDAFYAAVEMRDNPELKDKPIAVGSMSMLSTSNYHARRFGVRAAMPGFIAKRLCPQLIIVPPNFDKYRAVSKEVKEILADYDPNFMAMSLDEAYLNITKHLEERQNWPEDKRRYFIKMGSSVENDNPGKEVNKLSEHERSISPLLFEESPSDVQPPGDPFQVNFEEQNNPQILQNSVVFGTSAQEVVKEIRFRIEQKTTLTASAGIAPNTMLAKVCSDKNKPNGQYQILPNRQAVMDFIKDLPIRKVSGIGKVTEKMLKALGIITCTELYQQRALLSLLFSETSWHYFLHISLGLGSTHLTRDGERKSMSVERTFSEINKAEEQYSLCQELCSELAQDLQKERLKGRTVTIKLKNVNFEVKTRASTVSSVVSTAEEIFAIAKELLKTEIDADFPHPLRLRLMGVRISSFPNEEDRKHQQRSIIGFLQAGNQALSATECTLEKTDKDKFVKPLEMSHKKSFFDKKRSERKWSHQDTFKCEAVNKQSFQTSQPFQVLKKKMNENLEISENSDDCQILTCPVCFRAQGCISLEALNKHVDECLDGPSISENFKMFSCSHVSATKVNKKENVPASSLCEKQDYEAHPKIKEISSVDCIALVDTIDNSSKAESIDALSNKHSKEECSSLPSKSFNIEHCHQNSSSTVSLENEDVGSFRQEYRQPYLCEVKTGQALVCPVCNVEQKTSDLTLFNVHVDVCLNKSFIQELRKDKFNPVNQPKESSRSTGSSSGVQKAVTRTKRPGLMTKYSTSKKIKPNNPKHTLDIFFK
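10 nM Pol kappa preincubated 15 min at room temperature with compounds, then reaction started with substrate at 50 nM final. Fluorescence read kinetically at 0 and 10 min; buffer-only wells served as negative control.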
Pol beta inh-1 – DNA polymerase beta (human) inhibition; P06746; Pol beta primer extension/strand displacement, fluorescence kinetic; Potency, µM (highest dose often 114 µM), usual class: inhibitors; 340,000 tested, 1.3% active; AID 485314
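Pol beta (10 nM) was preincubated with compound for 15 min at room temperature. The reaction was then started with 50 nM substrate and read immediately and after a further 10 min at room temperature.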
PI5P4Ka inh – inhibitors of human PI5P4K alpha; AID 652105; max response, %; PI5P4Kalpha enzyme, ADP-Glo luminescence, 60 min; hits give low values; 330,000 tested, 1.2% active; P48426; active = max response of -50% or lower; inconclusive = between -30% and -50%; inactive = -30% or higher; also: value at the top dose of about 77 µM
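ADP-Glo luminescence end-point after a 60 min room-temperature kinase reaction. PI5P4Kalpha and substrate in HEPES pH 7.4 buffer with EGTA, 0.1% CHAPS and 5% DMSO; ATP at 5 microM final.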
ALOX12 inh – inhibitors of human 12S-lipoxygenase ALOX12; P18054; purified 12hLO, xylenol orange hydroperoxide absorbance; Potency, µM (series often up to 108 µM), usual class: inhibitors; 580,000 tested, 1.1% active; AID 1671190
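Purified human 12hLO at 150 nM in 25 mM Hepes, 0.01% Triton X-100, pH 7.0, preincubated 15 min at room temperature with compound. Reaction started with 40 uM arachidonic acid, 30 min at room temperature. Hydroperoxide measured by Fe-xylenol orange, 573/405 nm absorbance ratio.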
Pol beta inh-2 – Inhibitors of human DNA polymerase beta, hit validation. shares compounds with Pol beta inh-1. Pol beta primer extension/strand displacement, fluorescence kinetic. Potency, µM, hits mostly inhibitors. 250 tested, 87% active; calls by dose curve
Klenow inh – Klenow polymerase inhibition, pol beta selectivity check | shares compounds with Pol beta inh-1 | Klenow exo- polymerase counter-screen, fluorescent DNA substrate | activity change, negative = inhibition, % at 57.1 µM | 250 tested, under 10 active | AID 540300
HIV RT counter – counter-screen for DNA polymerase beta inhibitors: HIV-1 RT inhibition; AID 540301; activity % (negative = inhibition, positive = activation), % at 57.1 µM; HIV-1 RT polymerase activity, counter-screen; 250 tested, under 10 active; shares compounds with Pol beta inh-1
POLB inh gel – validation of human DNA polymerase beta inhibitors | inhibition, % at 10 µM | 110 tested, 91% active | AID 540325 | shares compounds with Pol beta inh-1 | radiolabeled primer extension gel assay, phosphorimager;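 active = inhibition at 10 µM of 30% or more; inconclusive = no clear call, values can overlap the other calls; inactive = inhibition at 10 µM under 30%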
Of the large screens only hits and unclear results are named; the others gave an inactive call (follow-up assays come after a bar, where shown). In the library only some 2.9% were active in any assay of this set; here they are far more common. Unless noted, calls follow the shape of the dose curve; as a rule, active = well fitted curve in the direction sought with a large enough effect; inconclusive = small, poorly fitted or top-dose-only effect, or another doubt; inactive = no such curve, though single readings can be large; an effect the other way counts as inactive or inconclusive.

O=C(Nc1cc(Cl)cc(Cl)c1)c1ccc(Cn2c(=O)[nH]c3ccsc3c2=O)cc1	Pol eta inh inconclusive, Pol beta inh-1 14.1µM (no result: ALOX12 inh) | Pol beta inh-2 inconclusive | Klenow inh inactive | HIV RT counter inactive | POLB inh gel 93.0
O=C(NCC1CCN(c2ccc(S(=O)(=O)N3CCOCC3)cc2)CC1)c1cccc(Cl)c1	none (no result: PI5P4Ka inh)
Cc1cccc(Nc2nn3c(=O)c4ccccc4nc3s2)c1	Pol eta inh inconclusive, POLI inh inconclusive, POLK inh inconclusive, Pol beta inh-1 10µM, ALOX12 inh inconclusive | Pol beta inh-2 3.98 | Klenow inh inactive | HIV RT counter inactive
CCSc1nnc(NC(=O)C2Cc3ccccc3CN2S(=O)(=O)CC)s1 (centres undefined)	Pol eta inh 56.2µM, POLI inh inconclusive, Pol beta inh-1 17.8µM, PI5P4Ka inh inconclusive | Pol beta inh-2 28.2 | Klenow inh inactive | HIV RT counter inactive | POLB inh gel 99.5
Cc1ccc(OC2(C(=O)NC(C)c3nn[nH]n3)CCNCC2)cc1 (centres undefined)	none (no result: Pol eta inh, POLI inh, POLK inh, Pol beta inh-1, PI5P4Ka inh)
Cn1c(=O)c2cn(S(=O)(=O)c3ccccc3)nc2n(C)c1=O	none (no result: Pol eta inh, POLI inh, POLK inh, Pol beta inh-1, PI5P4Ka inh)
Cc1cc2oc(=O)cc(-c3cc4ccccc4o3)c2cc1O	Pol eta inh inconclusive, POLK inh inconclusive, Pol beta inh-1 0.251µM | Pol beta inh-2 15.8 | Klenow inh inactive | HIV RT counter inactive
C#CCOCCOCCOCCNc1nc(N2CCN(C(=O)CCCCCCCCCCNC(=O)[C@H](CO)n3cc(CCCSC)nn3)CC2)nc(N2CCN(C(=O)CCCCCCCCCCNC(=O)[C@H](CO)n3cc(CCCSC)nn3)CC2)n1	ALOX12 inh inconclusive (no result: Pol beta inh-1)
CC1CCCCN1CCNC(=O)c1cc(=O)[nH]c2ccccc12 (centres undefined)	none (no result: Pol eta inh, POLI inh, POLK inh, Pol beta inh-1, PI5P4Ka inh)
COc1ccc(C(CNC(=O)CN2CCN(C(=O)C3CC3)CC2)c2c[nH]c3ccccc23)cc1 (centres undefined)	none (no result: Pol eta inh, POLI inh, POLK inh, Pol beta inh-1, PI5P4Ka inh)
CCOC(=O)C1=C(C)N=c2s/c(=C/c3ccc(OCC(=O)O)cc3)c(=O)n2C1c1ccc(SC)cc1 (centres undefined)	Pol beta inh-1 4.47µM (no result: Pol eta inh, POLI inh, POLK inh, PI5P4Ka inh, ALOX12 inh) | Pol beta inh-2 7.94 | Klenow inh inactive | HIV RT counter inactive
CN(CC(=O)N1CCc2ccccc2C1)S(=O)(=O)c1ccc(Br)cc1	none (no result: Pol eta inh, POLI inh, POLK inh, Pol beta inh-1, PI5P4Ka inh)
O=C(NCCC1=CCCCC1)C12CC3CC(CC(Cl)(C3)C1)C2	none (no result: Pol eta inh, POLI inh, POLK inh, Pol beta inh-1, PI5P4Ka inh)
CCOC(=O)c1sc2nc3c(SCCC(=O)O)cc(C(=O)c4cc(OC)ccc4O)cn3c(=O)c2c1C	Pol eta inh 11.2µM, POLI inh inconclusive, Pol beta inh-1 2.82µM, PI5P4Ka inh inconclusive, ALOX12 inh inconclusive | Pol beta inh-2 6.31 | Klenow inh inactive | HIV RT counter inactive
Cc1ccc(C(=O)NN2CC(O)=C(c3nc(-c4cccc([N+](=O)[O-])c4)cs3)C2=N)cc1	POLI inh inconclusive, Pol beta inh-1 5.01µM | Pol beta inh-2 inconclusive | Klenow inh inactive | HIV RT counter inactive
Cc1cccc(C(=O)Nc2ccc(O)c(-c3nc4cc(C)ccc4o3)c2)c1	none (no result: Pol eta inh, POLI inh, POLK inh, Pol beta inh-1, PI5P4Ka inh)
NC(=O)c1c(NC(=O)CSc2nnc(-c3ccco3)n2-c2ccccc2)sc2c1CCC2	Pol eta inh 10µM, POLI inh inconclusive, POLK inh inconclusive, Pol beta inh-1 4.47µM, PI5P4Ka inh -64.9, ALOX12 inh inconclusive | Pol beta inh-2 12.6 | Klenow inh inactive | HIV RT counter inactive
Cc1ccc(-n2nnc3c(=O)n(CC(=O)NCc4ccccc4)cnc32)cc1	Pol beta inh-1 10µM | Pol beta inh-2 inconclusive | Klenow inh inactive | HIV RT counter inactive | POLB inh gel 49.7

Compound activity deposited in PubChem by National Center for Advancing Translational Sciences (NCATS).
